Screens (PubChem)
Pol iota inh: DNA polymerase iota (human) inhibition; Q9UNA4; Pol iota fluorescent replication assay, 10 min; Potency, µM (series often up to 115 µM), inactives show at the top dose activity, negative = inhibition, hits mostly inhibitors; hit rate 1% among 390,000
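Fluorescent replication assay read twice, at 0 min and 10 min after adding 50 nM (final) substrate. Enzyme (10 nM) and compounds were first incubated 15 min at room temperature; enzyme-free buffer wells were negative controls.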
WRN inhibitor: WRN helicase (human) inhibition. Q14191. WRN helicase unwinding, fluorescent forked duplex, kinetic. Potency, µM (highest dose often 114 µM), for the others: at the highest dose activity change, negative = inhibition, usual class: inhibitors. hit rate 0.46% among 360,000. AID 651768; note: % is set by controls: 0 for no effect and ±100 for the full control effect; nearly all actives have a fitted effect of over 55% in size
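Fluorescence dequenching readout, ex 525 nm/em 598 nm, kinetic mode: forked duplex DNA (100 nM final) with adjacent fluorophore and quencher unwound by WRN (20 nM final) with 2 mM ATP. Compound preincubation 15 min, room temperature.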
L3MBTL1 block: L3MBTL1 (human) inhibition | AlphaScreen L3MBTL1–H3K9me1 peptide binding | Q9Y468 | AID 485360 | hit rate 0.66% among 230,000 | Potency, µM (titrated, usually from 57.1 µM), without a hit: at the highest dose activity, negative = inhibition, hits mostly inhibitors; note: % is set by controls: 0 for no effect and ±100 for the full control effect; nearly all actives have a fitted effect of over 60% in size
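First, the protein-peptide complex forms for 30 min at room temperature (L3MBTL1 50 nM, biotinylated H3K9me1 peptide 75 nM). Next, compounds are pin-transferred and incubated 30 min. Finally, AlphaScreen beads are added and read after 30 min.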
Pol kappa inh: DNA polymerase kappa (human) inhibition. hit rate 0.53% among 400,000. Q9UBT6. Potency, µM (doses to about 107 µM), without a hit: at the top dose activity, negative = inhibition, most hits filed as inhibitors. purified Pol kappa, fluorescent DNA synthesis assay, 10 min; note: % is set by controls: 0 for no effect and ±100 for the full control effect
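Inhibition of 10 nM Pol kappa is measured by a fluorescent read-out at 0 and 10 min following addition of 50 nM substrate (final), with a 15-min room-temperature compound preincubation.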
POLH inh: inhibitors of human DNA polymerase eta. Q9Y253. recombinant Pol eta, fluorescent DNA replication assay. Potency, µM (titrated, usually from 114 µM), without a hit: at the top dose activity change, negative = inhibition, actives largely listed as inhibitors. hit rate 1.2% among 390,000. AID 588591; note: % is set by controls: 0 for no effect and ±100 for the full control effect
Target sequence (Q9Y253 whole entry, looked up): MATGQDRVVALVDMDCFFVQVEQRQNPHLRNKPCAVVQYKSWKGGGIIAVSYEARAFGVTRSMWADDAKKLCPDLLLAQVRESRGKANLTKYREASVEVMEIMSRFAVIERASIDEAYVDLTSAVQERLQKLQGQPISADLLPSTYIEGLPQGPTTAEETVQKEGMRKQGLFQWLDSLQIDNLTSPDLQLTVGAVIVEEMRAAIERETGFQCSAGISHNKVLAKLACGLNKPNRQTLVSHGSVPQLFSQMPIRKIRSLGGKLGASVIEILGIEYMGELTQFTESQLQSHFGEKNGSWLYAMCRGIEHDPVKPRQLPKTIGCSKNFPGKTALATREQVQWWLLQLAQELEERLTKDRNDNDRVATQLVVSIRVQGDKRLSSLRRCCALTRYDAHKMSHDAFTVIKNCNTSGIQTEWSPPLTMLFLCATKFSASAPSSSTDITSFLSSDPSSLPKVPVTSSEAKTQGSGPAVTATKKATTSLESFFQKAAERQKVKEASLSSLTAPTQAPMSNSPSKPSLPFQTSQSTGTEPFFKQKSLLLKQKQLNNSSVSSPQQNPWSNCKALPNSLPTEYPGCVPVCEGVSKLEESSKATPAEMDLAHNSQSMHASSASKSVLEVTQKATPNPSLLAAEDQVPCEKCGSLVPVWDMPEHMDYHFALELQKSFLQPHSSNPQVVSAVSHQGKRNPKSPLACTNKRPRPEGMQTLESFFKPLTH
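Fluorescent replication assay: 50 nM final substrate added after a 15 min room-temperature compound preincubation with 10 nM enzyme. Signal taken at 0 min and again at 10 min.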
POLB inh: DNA polymerase beta (human) inhibition; P06746; Pol beta primer extension/strand displacement, fluorescence kinetic; Potency, µM (highest dose often 114 µM), for the others: at the top dose activity change, negative = inhibition, usual class: inhibitors; hit rate 1.3% among 340,000; AID 485314; note: % is set by controls: 0 for no effect and ±100 for the full control effect
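Pol beta (10 nM) was preincubated with compound for 15 min at room temperature. The reaction was then started with 50 nM substrate and read immediately and after a further 10 min at room temperature.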
* marks the source's active call; other numbers are inactive results; ? = inconclusive; . = no result shown; ! = not active in a repeat; [ ] = dose if it differs, or a comment. In the library only some 2.5% were active in any assay of this set; here they are far more common. Calls come from the whole dose curve; as a rule, active = well fitted curve in the direction sought with a large enough effect; inconclusive = small, poorly fitted or top-dose-only effect, or another doubt; inactive = no such curve, though single readings can be large; an effect the other way counts as inactive or inconclusive. Potency is the fitted concentration of half-maximal effect.

SMILES	Pol iota inh	WRN inhibitor	L3MBTL1 block	Pol kappa inh	POLH inh	POLB inh
COc1ccc(C(=O)COC(=O)[C@H](C)Nc2ccc(C(F)(F)F)cc2[N+](=O)[O-])c(OC)c1	?	-20%	-22%	-27%	?	40µM*
COc1cc2c(NC3CCN(C)CC3)nc(N3CCCN(C)CC3)nc2cc1OCCCCN	20µM*	.	.	79µM*	.	.
CCCCn1c(=O)[nH]c(=O)c2c1nc(Cn1ncc(Cl)c(Cl)c1=O)n2CCC	25µM*	-23%	.	-8%	56µM*	50µM*
CS(=O)(=O)c1sc(C#N)c2c1C(=O)CC(c1ccccc1)C2 (stereo not drawn)	?	40µM*	-10%	-12%	?	6%
CCC/S(CC1CC1(Cl)Cl)=N\S(=O)(=O)c1ccc(C)cc1 (stereo not drawn)	?	39%	.	-9%	-2%	-4%
CCCCCCCSc1nsc(N)n1	-18%	-1%	5%	-2%	-18%	8%
COc1cccc(CNC(=O)CCc2c(C)c3cc4c(C)coc4c(C)c3oc2=O)c1	?	.	.	-22%	?	25µM*
O=[N+]([O-])c1cccc(S(=O)(=O)[N-]c2nc3ccccc3nc2-n2cc[n+](Cc3ccccc3)c2)c1	72%	-35%	-2%	-13%	10%	-2%
COc1ccccc1CNC(=O)C(CC(C)C)NC(=O)C1CCC(C)CC1 (stereo not drawn)	2%	-19%	.	5%	1%	9%
CCOc1cc(C(c2c(C)[nH]n(-c3ccccc3)c2=O)c2c(C)[nH]n(-c3ccccc3)c2=O)ccc1O	1.6µM*	.	.	-7%	-19%	-2%
COc1ccc(N2C(=O)c3ccccc3C2O)cc1 (stereo not drawn)	-9%	15%	-8%[2.29 µM]	-7%	-13%	16%
CCC(C)Nc1ccc(NC(C)CC)cc1 (stereo not drawn)	4%	-1%	?	2.5µM*!	-12%	.
Cc1cc(Nc2ccc(O)cc2)ccc1N	20µM*	.	-19%	-26%	.	.
CCOC(=O)c1cccc(NC(=O)CC2C(=O)N(c3ccc(F)cc3)C(=O)N2Cc2cccc(OC)c2)c1 (stereo not drawn)	10%	.	.	-2%	-13%	-1%
CN(C)Cc1ccccc1-c1nc(NC2CCNCC2)c2ccccc2n1	.	.	.	14µM*	.	.
CC1CC1C(=O)OCC(=O)NCc1ccc(Cl)cc1Cl (stereo not drawn)	13%	6%	.	-6%	-8%	-5%
C/C(=N\OCC(=O)OC(C)C(=O)Nc1ccc(C)c(S(=O)(=O)N2CCOCC2)c1)c1ccc2c(c1)OCO2 (stereo not drawn)	?	-2%[11.6 µM]	.	-17%	56µM*	.
Cn1c(=O)[nH]c2nc[nH]c2c1=O	-5%	-2%	-1%	-19%	-11%	.
CCOc1ccc(OCC(=O)NCCc2nc3ccccc3[nH]2)cc1	7%	1%	4%	-10%	-6%	21%
O=C(CSc1nc2ccccc2s1)NCC1CCCO1 (stereo not drawn)	?	8%	.	3%	-11%	18%
NC(=O)C1CCCN(Cc2ccc3ccccc3c2)C1 (stereo not drawn)	-24%	-7%	-6%	-8%	-3%	-21%
Cc1ccc2c(c1)c1c(c(=O)n(-c3ccccc3C)c(=O)n1CC(=O)c1ccc(Cl)cc1)n2C	31%	.	.	-2%	-20%	?
O=C(c1ccc2c(c1)OCCO2)N(c1ccccn1)C1CCCCC1	19%	1%	-2%	-10%	-2%	8%
O=C(Nc1c(C(=O)Nc2ccc3c(c2)OCCO3)cnn1-c1ccccc1Cl)c1ccco1	7%[58.9 µM]	1%	-4%	-6%	-14%	11%
CCN(CC)S(=O)(=O)c1ccc(NC(=O)c2ccc(CN3CCOCC3)cc2)cc1	10%	-4%	-11%[11.4 µM]	-9%	6%	-2%
SMILES	Pol iota inh	WRN inhibitor	L3MBTL1 block	Pol kappa inh	POLH inh	POLB inh
COc1cc(OC)cc(-c2nc3nc(C)c(CCC(=O)Nc4cc(F)ccc4F)c(C)n3n2)c1	-10%	.	.	-4%	-4%	-14%
CCOC(=O)c1c(C)oc(NC(=O)CCl)c1C(=O)OCC	?	2%	.	3%	7%	20%
Cc1oc2cc3oc(=O)c(CC(=O)N[C@H](C(=O)N[C@@H](C(=O)O)c4ccccc4)C(C)C)c(C)c3cc2c1C	79µM*	-15%	.	?	-16%	-2%
CSc1cccc(NC(=O)Nc2ccccc2C(N)=O)c1	-20%	-1%	0%	-18%	0%	30%
Cc1cccc(N(C)S(=O)(=O)c2ccc3c(c2)C(C)(C)C(=O)N3C)c1	?	-22%	-4%	?	?	22µM*
COC(C(=O)C(O)C(C)O)C1Cc2cc3cc(OC4CC(OC5CC(O)C(O)C(C)O5)C(O)C(C)O4)c(C)c(O)c3c(O)c2C(=O)C1OC1CC(OC2CC(OC3CC(O)C(OC)C(C)O3)C(O)C(C)O2)C(O)C(C)O1 (stereo not drawn)	22µM*	?	.	79µM*	11µM*	.
CCOC(=O)c1ccc(NC(=O)Nc2ccn(C)n2)cc1	89µM*	-12%	.	-17%	-4%	30%
Cc1ccc(-n2c3c(cc(C(=O)NC4CCSC4=O)c2=O)C(=O)CC(C)(C)C3)cc1 (stereo not drawn)	43%	-2%	.	-3%[60.1 µM]	-14%	-4%
CC(=O)Oc1ccc2occ(-c3ccccc3)c2c1	-14%	-12%	11%	-10%	-10%	56µM*
CSc1ccc(/C=N/NC(=O)c2sccc2C)cc1	-1%	-17%	0%	-5%	2%	23%
O=S(=O)(c1ccccc1C(F)(F)F)N1CCN(CC(O)COc2ccccc2F)CC1 (stereo not drawn)	8%	-1%	.	-1%	-12%	10%
CCCCNC(=O)OCC(CC)NC(=O)OCC(C)C (stereo not drawn)	6%	4%	-2%	-2%	-3%	7%
Nc1nc(CSC(=S)N2CCN(c3ccccc3)CC2)nc(Nc2ccccc2)n1	-6%	-6%	-26%	3%	-11%	4%
N#C/C(=C\c1cccs1)C(=O)c1ccccc1	28µM*	?	.	-12%	-17%	?
CC1=NN(c2ccccc2)C(=O)C1N=Nc1ccc(N)cc1 (stereo not drawn)	?	-17%	25µM*	-11%	-5%	22µM*
O=c1c(-c2ccc(Br)cc2)coc2c(CN3CCCCC3)c(O)ccc12	-5%	-18%	.	-15%	-12%	22%
O=C(N/N=C/c1ccc([N+](=O)[O-])o1)c1cc(-c2ccc(-c3ccccc3)cc2)nc2ccccc12	?	-7%[57.1 µM]	?	-31%	-31%	20µM*
COc1cc(N=c2ssnc2Cl)cc(OC)c1OC	?	56µM*	6%	-6%	-11%	10%
Cc1nc2c(C)cccn2c(=O)c1NC(=O)c1ccco1	-2%	14%	7%	-9%	-11%	.
